RAD52 inh: blocks human RAD52 DNA annealing | P43351 | recombinant RAD52 DNA annealing, FRET fluorescence | inhibition, % at 18.7 µM | actives 0.46% (n = 360,000);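 active = every replicate showing at least 50% inhibition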
Target sequence (P43351 whole entry, looked up): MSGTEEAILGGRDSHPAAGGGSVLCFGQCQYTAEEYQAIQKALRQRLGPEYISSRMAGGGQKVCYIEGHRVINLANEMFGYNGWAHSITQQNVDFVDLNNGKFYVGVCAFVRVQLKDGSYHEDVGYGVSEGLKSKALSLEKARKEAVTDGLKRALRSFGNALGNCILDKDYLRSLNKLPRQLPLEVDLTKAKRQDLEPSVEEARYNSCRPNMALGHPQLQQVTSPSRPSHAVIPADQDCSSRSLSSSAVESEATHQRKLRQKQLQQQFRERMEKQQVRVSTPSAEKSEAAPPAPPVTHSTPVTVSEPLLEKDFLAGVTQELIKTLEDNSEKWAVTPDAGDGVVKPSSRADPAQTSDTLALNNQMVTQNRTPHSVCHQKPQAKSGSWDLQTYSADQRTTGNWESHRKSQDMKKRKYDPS
CASP6 VEID inh: caspase-6 (human) enzyme inhibition | P55212 | purified caspase-6, Z-VEID-R110 cleavage fluorescence | inhibition, % at 12.5 µM | actives 0.53% (n = 350,000) | AID 686996;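 active = mean inhibition across replicates at least about 35%, with every replicate also reaching that limit, limit read from the data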;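 note: 0% = median of neutral control wells and 100% = no fluorescence left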
miR-122 sensor: inhibitors of miR-122 in Huh7 cells | Huh7 miR-122 Renilla luciferase sensor, 48 h; neutral wells = 0, positive control = 100 | activation (reporter increase), % at 12.5 µM | actives 0.3% (n = 340,000);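 active = mean replicate activation score at least 90 and every replicate individually at or above 90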;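 note: higher luciferase means less miR-122 activity so hits act as miR-122 inhibitors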
AF4-AF9 inh: blocks AF4 peptide binding to human AF9; AlphaScreen, biotin-AF4 peptide binding to FLAG-AF9; inhibition, % at 10 µM; actives 0.47% (n = 350,000);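 active = every replicate reaching a set inhibition limit, whatever the replicate mean, cut at about 25% in these data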;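 note: 0% = plate neutral control median and 100% = total signal loss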
NSD2 HMT inh: NSD2 (human) methyltransferase inhibition. NSD2 peptide methylation, AlphaScreen, 120 min. inhibition, % at 12.5 µM. O96028. actives 0.54% (n = 310,000); in the data active = inhibition above about 50%
* hit, by the source's call; ! = not active in a repeat; [ ] = another dose, or the depositor's remark. Shown are actives, neighbours in structure and some others; about 1.5% of the full set was active somewhere.

COCCNc1nc(Oc2ccc(Cl)c(Cl)c2)c2sccc2n1 was read as RAD52 inh -3, CASP6 VEID inh 1, miR-122 sensor -5, AF4-AF9 inh -4 and NSD2 HMT inh -1.
For Cc1ccc(S(=O)(=O)Nc2ccc3c(c2)C(=O)N([C@@H](C)CO)C[C@H](C)[C@@H](CN(C)CC2CCCCC2)OCCCC[C@H](C)O3)cc1 the results were RAD52 inh 55*, CASP6 VEID inh 1, miR-122 sensor -2[16.7 µM] and AF4-AF9 inh 17.
`C[C@@H]1CCCCO[C@H](CN(C)C(=O)Nc2ccc(C(F)(F)F)cc2)[C@H](C)CN([C@@H](C)CO)C(=O)c2cc(N(C)C)ccc2O1` gave RAD52 inh 78*, CASP6 VEID inh -1, miR-122 sensor -6[16.7 µM] and AF4-AF9 inh 5.
For Cc1ccc(NS(=O)(=O)c2csc(C(N)=O)c2)cc1C the results were RAD52 inh -13, CASP6 VEID inh -3, miR-122 sensor 99*, AF4-AF9 inh 2 and NSD2 HMT inh -5.
O=C(CCn1c(=O)oc2ccccc21)Nc1ccccc1 was read as miR-122 sensor 1 and NSD2 HMT inh -2.
`CC(C)(C)c1ccc(OCCCCCCN2CCNCC2)cc1` gave RAD52 inh 42, CASP6 VEID inh -86, miR-122 sensor -5, AF4-AF9 inh 16 and NSD2 HMT inh 7.
For CC(C)NC(=O)Nc1ccc2c(c1)C(=O)N([C@H](C)CO)C[C@@H](C)[C@H](CN(C)Cc1ccc3c(c1)OCO3)O2 the results were RAD52 inh -6, CASP6 VEID inh 1, miR-122 sensor -1[16.7 µM] and AF4-AF9 inh -1.
Screening c1ccc(C[n+]2c(-c3ccccc3)csc2Nc2ccccc2)cc1 returned RAD52 inh -9, CASP6 VEID inh 1, miR-122 sensor 3, AF4-AF9 inh 1 and NSD2 HMT inh 3.
For Cc1ccc(S(=O)(=O)NC23CC4CC(CC(C4)C2)C3)cc1 the results were RAD52 inh -4, CASP6 VEID inh -2, miR-122 sensor 106*, AF4-AF9 inh -2 and NSD2 HMT inh -8.
Screening O=C(CC1C(=O)N(c2ccccc2)C(=S)N1c1ccccc1)c1ccccc1 (configuration not stated) returned RAD52 inh -18, CASP6 VEID inh 1, AF4-AF9 inh 1 and NSD2 HMT inh 1.
`C[C@H]1CCCCO[C@@H](CN(C)Cc2ccc(C(F)(F)F)cc2)[C@@H](C)CN([C@@H](C)CO)C(=O)c2cc(N(C)C)ccc2O1` gave RAD52 inh 4, CASP6 VEID inh 5, miR-122 sensor -10[16.7 µM] and AF4-AF9 inh 37*.
`COc1cccc(NS(=O)(=O)c2ccc3c(c2)NC(=O)CC(=O)N3)c1` gave RAD52 inh -3, CASP6 VEID inh 99*, AF4-AF9 inh 2 and NSD2 HMT inh -1.
For COc1ccc(CNC(=O)C[C@@H]2CC[C@H]3[C@@H](COc4ccc(NC(C)=O)cc4C(=O)N3C)O2)cc1 the results were RAD52 inh 7, CASP6 VEID inh -1, miR-122 sensor -1[16.7 µM] and AF4-AF9 inh -1.
`C[C@H]1CN([C@@H](C)CO)C(=O)CCCn2cc(nn2)CO[C@@H]1CN(C)C(=O)Nc1ccc(N2CCN(C)CC2)cc1` gave RAD52 inh 55*!, CASP6 VEID inh -8, miR-122 sensor 1 and AF4-AF9 inh -1.
CN(CCO)c1ccc(C=NNc2ccc([N+](=O)[O-])cc2S(=O)(=O)Nc2ccccc2C(=O)O)cc1 was read as RAD52 inh -44, CASP6 VEID inh 37*, miR-122 sensor -1 and AF4-AF9 inh inconclusive.
Screening CCOC(=O)c1[nH]c(C)c(C(=O)Nc2ccccc2C)c1C returned RAD52 inh -6, CASP6 VEID inh 2, miR-122 sensor 138* and AF4-AF9 inh -4.
Screening COc1ccc(S(=O)(=O)/N=C2/NC(=O)/C(=C/c3ccco3)S2)cc1 returned RAD52 inh -135, CASP6 VEID inh 62*, AF4-AF9 inh -5 and NSD2 HMT inh 26.
Screening COC(=O)C(CC#Cc1ccc2c(c1)[C@]1(C(=O)N2)[C@H](C(=O)NC[C@H](O)c2ccccc2)[C@H]2C(=O)O[C@H](c3ccccc3)[C@H](c3ccccc3)N2[C@@H]1c1ccccc1OCCO)C(=O)OC returned RAD52 inh 4, CASP6 VEID inh 1 and AF4-AF9 inh -4.
For CN(C)CC/C=C1/c2cc(F)ccc2CSc2ccc(F)cc21 the results were NSD2 HMT inh 7.
COCC(=O)N1C[C@H](C)[C@H](OC)CN(C)C(=O)c2cc(NS(C)(=O)=O)ccc2OC[C@@H]1C was read as RAD52 inh 0, CASP6 VEID inh 1, miR-122 sensor 2[16.7 µM] and AF4-AF9 inh -2.
`C[C@@H]1CN([C@H](C)CO)C(=O)c2cc(NC(=O)NC3CCCCC3)ccc2O[C@H]1CN(C)C(=O)Nc1ccc2c(c1)OCO2` gave RAD52 inh -8, CASP6 VEID inh 0, miR-122 sensor 2[16.7 µM] and AF4-AF9 inh -2.
O=C(c1ccccc1F)N(Cc1ccccc1)C1CCS(=O)(=O)C1 (configuration not stated) was read as miR-122 sensor -2 and NSD2 HMT inh -1.
For COc1ccc(NC(=O)N2CCCCN3[C@@H](CO)[C@H](c4ccc(C#Cc5ccccc5)cc4)[C@@H]3C2)cc1 the results were RAD52 inh 69*, CASP6 VEID inh 0, miR-122 sensor -8[16.7 µM] and AF4-AF9 inh 19.
Screening O=C(C[C@H]1CC[C@H]2[C@@H](COC[C@@H](O)CN2Cc2ccccc2)O1)N1CCOCC1 returned RAD52 inh 2, CASP6 VEID inh 2, miR-122 sensor -4[16.7 µM] and AF4-AF9 inh -4.
COc1ccc2c3c(n(C)c2c1)[C@@H](CO)NCC31CCN(Cc2cc(-c3ccccc3)on2)CC1 was read as RAD52 inh 59*, CASP6 VEID inh -1 and AF4-AF9 inh 37*.
CC(C)(C)c1ccc(S(=O)(=O)Nc2ccc3c(c2)COC3=O)cc1 was read as RAD52 inh -8, CASP6 VEID inh 3, miR-122 sensor 37, AF4-AF9 inh -1 and NSD2 HMT inh -2.
For c1ccc(N2CCN(Cc3nc4ccccc4[nH]3)CC2)nc1 the results were RAD52 inh -6, CASP6 VEID inh 7, miR-122 sensor 5, AF4-AF9 inh 0 and NSD2 HMT inh -3.
`CC(=O)N(C)C[C@H]1Oc2cc(C3=CCCCC3)ccc2S(=O)(=O)N([C@@H](C)CO)C[C@H]1C` gave miR-122 sensor -12[16.7 µM].
O=C(Nc1ccc(F)cc1)N1CCCCN2[C@H](CO)[C@@H](c3ccc(-c4ccccc4F)cc3)[C@@H]2C1 was read as RAD52 inh 49, CASP6 VEID inh 1, miR-122 sensor 10[16.7 µM] and AF4-AF9 inh -6.
Screening CC(=O)Nc1cccc(C(=O)OCC(=O)NC(=O)Cc2ccccc2)c1 returned RAD52 inh -6, CASP6 VEID inh 2, AF4-AF9 inh -3 and NSD2 HMT inh -2.
`C[C@@H]1CCCCO[C@@H](CN(C)C)[C@H](C)CN([C@H](C)CO)C(=O)c2cc(NC(=O)Nc3ccc(C(F)(F)F)cc3)ccc2O1` gave RAD52 inh 50*, CASP6 VEID inh 1, miR-122 sensor -2[16.7 µM] and AF4-AF9 inh 7.
Screening Nc1ccc(CC(N)c2csc(Nc3cc(Oc4ccccc4)ncn3)n2)cc1 (configuration not stated) returned RAD52 inh -27, CASP6 VEID inh -3, miR-122 sensor -6, AF4-AF9 inh 25* and NSD2 HMT inh 16.
